# Reference: the OligoGym collection
# Target: TSEN34
# Experiment: pooled miR-30 sensor sort-seq; sequence = guide strand
# Settings: shRNA
row,Sequence,sensor-assay potency score (higher = more potent)
1,TCTTTAGACTGGACACGCCAGT,-1.04
2,TCGGGCATCAGCAGCAGCGGGA,-1.31
3,TCTGTAGATACTGTAGCGCAGC,-0.735
4,TCTCTGTAGATACTGTAGCGCA,-0.97
5,ATCACTGGTCTCATCCTCTTTG,-0.941
6,TACTGTAGCGCAGCTCGTGGGC,-0.594
7,AATCTTCTCCAGGAGCTCCTGA,-1.01
8,TTTCTGCTTCTTAGCAGCCTGG,-1.47
9,TAGACTGGACACGCCAGTCCAG,-1.11

# Target: TSPAN3
# Experiment: as above
# Settings: shRNA
row,Sequence,sensor-assay potency score (higher = more potent)
1,TACACTTTCTGAATGCTGCGAT,1.02
2,TTGCTCTGTAAACATATCCCAA,-1.02
3,TTTCTTTGAACCAATCTGTATT,-1.05
4,TTGCTGGCAGTCTCTCTGCAGC,-1.25
5,AATTCCACAACAATGCAGCTGT,0.00279
6,TTATACACTTTCTGAATGCTGC,-0.18
7,TTTCTTGTAGCTTCTTCACTAC,-0.264
8,AACCACTACAACAACTTCTGTG,0.151
9,TAAGCAGGATCTCTACTCCTTC,-0.519
10,TTCTGTGACAAAAACCAAGAGC,-0.255
11,TAGGTCTTATACACTTTCTGAA,-0.69

# Target: TSPAN8
# Experiment: as above
# Settings: shRNA
row,Sequence,sensor-assay potency score (higher = more potent)
1,TAGGATACCTGTCGCCACCTGC,-0.685
2,TTGCTTGAGAGTCATTGCTTAC,-1.33
3,TAGATTTGAAAACAGCTCCTAG,-0.482
4,AACAACAGAAGCATGCAGCGAC,-0.179
5,TATGTCTAGAAGATATCTGTGG,-0.374
6,TTGTTTTCCATTATAGCTTTGG,-0.474
7,TTTGAAAACAGCTCCTAGGATA,-0.99
8,TATGAAAAACAACAGAAGCATG,-1.79
9,TATAGCACCGCAGCATCCCAGG,-1.12
10,TTGAGAGTCATTGCTTACTCGT,-0.804
11,TTAGATTTGAAAACAGCTCCTA,0.475

# Target: TSPY2
# Experiment: as above
# Settings: shRNA
row,Sequence,sensor-assay potency score (higher = more potent)
1,TCTTGCAGAGATGAACACGATG,-0.976
2,TCCTGCACAGCCTCCATCCTGA,-1.01
3,ATGAACACGATGCTTCTCTTCT,-0.856

# Target: TSPYL2
# Experiment: as above
# Settings: shRNA
row,Sequence,sensor-assay potency score (higher = more potent)
1,TCAATGTCTGAGATCTCGCTGA,0.0217
2,ATGTCTGAGATCCTGTACCTGC,-1.08
3,ATTGTCTTCAGGATTCTCGTTG,-0.109
4,TTGTGGTCAGGATTCTCGCTGT,-0.451
5,TTGATCAAAATTGAAATTCTGG,0.568
6,TCATTGTCACTGTCGCTGCTGT,-0.335
